The values below come from the OligoGym collection.
Also: reference of the scale not given here.

The first experiment addresses PRKX. As to the kind of experiment: pooled miR-30 sensor sort-seq; sequence = guide strand. Particulars: shRNA.
Regarding TCATGTTTCCTAATCGCCTTGT, the sensor-assay potency score (higher = more potent) was determined as 0.781.
As for TAATGAGGTCTTTTACATGGAA, the sensor-assay potency score (higher = more potent) was -0.747.
As for TTAATGAGGTCTTTTACATGGA, the sensor-assay potency score (higher = more potent) was -0.298.
Regarding TTTCCTAATCGCCTTGTTCTGT, the sensor-assay potency score (higher = more potent) was -0.676.
The same measure, in the same setting: as for TCGCCTTGTTCTGTCAACCACG, the figure is -0.962; as for TAGCTGAAGAGCTCGCCGCCCG, -0.771.
TTCCTAATCGCCTTGTTCTGTC showed a sensor-assay potency score (higher = more potent) of -0.396.
Regarding ATTGTGTACGTGTTGCTCCTGC, the sensor-assay potency score (higher = more potent) was 0.0637.
Regarding TTGGCGAACCCAAAGTCCGTGA, the sensor-assay potency score (higher = more potent) was -0.61.
Still for that read-out and setting: as for TTCTCTGGCTTCAAGTCCCTGT, the figure is -0.5; as for TTGGAGTGCAGGTACTCGATGG, -0.357.
Sequence TTCATGTTTCCTAATCGCCTTG had a sensor-assay potency score (higher = more potent) of -0.603.

In a further experiment the target is PRM2. The description is as above. Particulars: shRNA.
On to TTGCGCCTTCTGCAGGAGCGAT, for which the sensor-assay potency score (higher = more potent) is -1.7.
TAGACCTCGACGTGCTCCGGGC came in with a sensor-assay potency score (higher = more potent) of -1.
Same read-out and setting: the value for TTTCTCTTAACTTCCAGCTGGG was 0.205; that for TTCGAGAGCAGTGTCTGCGCCT was -0.241; that for TCGAGAGCAGTGTCTGCGCCTA was -0.978.
The same measure, in the same setting: the value for TTGCCCATGCAACTGCTGCCTG was -0.795; that for TATAGTGAGACTGGCCATGGGT was -0.496.
In the case of TGCCTGTACACCTCGTGCGAGC, the sensor-assay potency score (higher = more potent) is -1.54.
Same read-out and setting: the value for TTCTCTTAACTTCCAGCTGGGG was -0.773; that for TTGCTCTTGCCCATGCAACTGC was -0.57; that for TTCCTGGTTCTGCAGCCTCTGC was -1.75.
Sequence TTTTTCTTAATTTCCAGCTGGG gave a sensor-assay potency score (higher = more potent) of 0.485.
